Source: PubChem BioAssay AID743397 (Broad Institute, 2014)
Hit rate of the full screen: of about 340,000 compounds, about 330 (0.097%) were called active. The entries come from a sample that favours actives as a whole. Unmarked numbers belong to inactive results.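 How the source made its calls: active means mean replicate inhibition of at least 30% and at least 1% of replicates passing that level; inconclusive means only one of the two criteria is met; inactive means neither criterion is met.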

tested on: Voltage-dependent L-type calcium channel subunit alpha-1D (CaV1.3) ICDI/IQ interaction; experiment: Disruptors of the CACNA1D IQ motif to Ca2+-dependent inactivation inhibitor domain association, primary screening, Förster resonance energy transfer in intact living cells, one concentration (AID 743397); details: HEK cells, CFP/YFP FRET ICDI-IQ, plate reader, 10 min; at 12.3 µM; stronger effect = higher value; percent FRET-ratio fall versus neutral wells;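 further: 0% = median of the neutral control wells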

SMILES | inhibition
CCCCCn1c(=O)c(C(=O)OCC)c(Cl)c2ccccc21 | -4.21%
CCCCCCCCN1C(=O)[C@@H](CC(=O)NCc2ccc(C)o2)C[C@@]2(C(=O)OC)C1=C[C@H](C(C)(C)C)O[C@@H]2C | -10.3%
O=C(Nc1cccc([N+](=O)[O-])c1)Nn1cnnc1 | -5.3%
N#Cc1cccc(C(=O)NCC2CCN(C(=O)C(=O)c3cc4ccccc4o3)CC2)c1 | -8.07%
COC(=O)c1c(-c2ccc(OC)cc2)c2c(c3c4cc(OC)ccc4n(S(=O)(=O)c4ccc(F)cc4)c13)C(=O)N(C)C2 | -5.34%
O=S(=O)(c1cccs1)N1CCCc2nc(-c3ccc(Br)cc3)ccc21 | -8.65%
COc1ccccc1C(=O)N1O[C@]23C=C[C@]14C[C@@H](O)CC[C@]4(C)C2CC[C@]1(C)[C@@H]([C@H](C)/C=C/[C@H](C)C(C)C)CC[C@H]13 (some centres not stated) | -9.42%
O=C(N[C@H](C(=O)N1CCC[C@H]1C(=O)NCCc1ccccc1Cl)c1ccccc1)c1ccccc1 | -4.64%
O=C(O)Cn1cnc2c(NCc3ccccc3)ncnc21 | -6.21%
COC(=O)C1=C(C)N(Cc2ccccc2C(F)(F)F)C(=NCc2ccc(C(F)(F)F)cc2)NC1c1ccc(F)cc1 (configuration not stated) | -9.8%
C[C@@H]1CN([C@H](C)CO)C(=O)CCCn2cc(nn2)CO[C@H]1CN(C)C(=O)Nc1ccc(N2CCCCC2)cc1 | -8.15%
COc1ccc(C2C(C#N)=C(N)N(c3ncn[nH]3)C3=C2C(=O)CCC3)cc1 (configuration not stated) | -4.27%
CCOC(=O)c1oc2c(CN3CCN(C)CC3)c(O)ccc2c(=O)c1-c1ccc(Br)cc1 | -4.95%
COc1cccc(N2CCN(C(=O)C3CCCN(S(=O)(=O)c4cnc[nH]4)C3)CC2)c1 (configuration not stated) | 46.8% (active)
C[C@@H](CN1C2=NC[C@@H](Cc3ccccc3)N2C[C@H]1Cc1ccc(O)cc1)NC(=O)CCC1CCCCC1 | -5.25%
COC(=O)c1ccc(CN2C(=O)[C@]3(OCCC=C[C@H]3C)c3c(Br)cccc32)cc1 | -5.34%
COCCCNC(=O)C[C@H]1C[C@@]2(C(=O)OC)C(=C[C@H](C(C)(C)C)O[C@@H]2C)N(Cc2ccc3c(c2)OCO3)C1=O | -3.83%
CCN1CCN(CC(=O)Nc2sc3c(c2C#N)CCC3)CC1 | -6.79%
CN[C@H]1C[C@H]2c3[nH]c4c(-c5ccccc5)cccc4c3CCN2C(=O)[C@H]1[C@H](C)O | -3.8%

SMILES | inhibition
CCOc1ccccc1C(=O)N1CCC[C@@H]1C(=O)N1CCC[C@H]1C(=O)NCc1ccccc1 | -4.37%
CCCn1c(=O)c(-c2ccccc2)c(O)c2ccccc21 | -7.92%
CC(C)(C)n1nc(C2CC2)c(Br)c1NC(=O)c1ccccc1F | -11.7%
COCCCn1c(C(=O)NC2CCCCC2)cc2c(=O)n3cccc(C)c3nc21 | -7.34%
COc1cncc(-c2cnc3sc(NCCc4ccccn4)nn23)c1 | -4.67%
CN1C(=O)C(Br)(Br)CC1c1cccnc1 (configuration not stated) | -4.22%
COc1ccc(CNS(=O)(=O)c2cc(Br)ccc2Br)cc1 | -5.62%
CCn1c(=N)c(C(=O)NCCCOC)cc2c(=O)n3cccc(C)c3nc21 | 45.8% (active)
CCCCOCCCNC(=O)C[C@@H]1C[C@@]2(C(=O)OC)CCCCC=C2N(CCC2=CCCCC2)C1=O | -3.67%
N#Cc1cccc(Nc2c3c(nc4ccccc24)CCCC3)c1 | -2.56%
COc1ccc(S(=O)(=O)Nc2ccc3c(c2)C(=O)N([C@H](C)CO)C[C@H](C)[C@@H](CN(C)C)OCCCC[C@H](C)O3)cc1 | -5.26%
CCc1cccc(OC2OC(CO)C(O)C(O)C2NC(C)=O)c1 (configuration not stated) | 107% (active)
COc1cccc(CNC(=O)[C@H]2CCCN2C(=O)[C@H]2CCCN2C(=O)C2CCCCC2)c1 | -4.37%
COC(=O)Cc1nnn2c1[C@H](C)[C@@H](OC)c1cc(Br)ccc1-2 | -5.26%
COC(=O)C1=C(C)N(Cc2cccc(C(F)(F)F)c2)C(=NCc2ccccc2)NC1c1ccccc1C(F)(F)F (configuration not stated) | -1.85%
CCN1C(=O)N[C@@H]2C[C@H](C(=O)N3CCCC3)[C@H](C)[C@H](c3ccccc3)C[C@@H]21 | -3.87%
C[C@@H]1ON(C)[C@H]2C[C@H]3c4cc(N5CCOCC5)ccc4CCN3C[C@@H]12 | -4.48%
Nc1ncnc2c1ncn2[C@@H]1O[C@H](C(=O)N[C@@H](CCc2ccccc2)C(=O)N2CCCN(Cc3cccs3)CC2)[C@@H](O)[C@H]1O | -9.97%
